HDAC3 inhib: human HDAC3 inhibition; recombinant HDAC3, fluorogenic peptide/trypsin coupled, fluorescence; inhibition, % at 8.3 µM; actives 0.15% (n = 320,000); in the data active = inhibition above about 26%, passing the limit was not always enough
PHOSPHO1 inh: inhibitors of human PHOSPHO1 phosphatase; recombinant PHOSPHO1, absorbance phosphatase assay; inhibition, % at 13.3 µM; actives 1.1% (n = 290,000); AID 1565; Q8TCT1; in the data active = inhibition above about 60%
Target sequence (Q8TCT1 whole entry, looked up): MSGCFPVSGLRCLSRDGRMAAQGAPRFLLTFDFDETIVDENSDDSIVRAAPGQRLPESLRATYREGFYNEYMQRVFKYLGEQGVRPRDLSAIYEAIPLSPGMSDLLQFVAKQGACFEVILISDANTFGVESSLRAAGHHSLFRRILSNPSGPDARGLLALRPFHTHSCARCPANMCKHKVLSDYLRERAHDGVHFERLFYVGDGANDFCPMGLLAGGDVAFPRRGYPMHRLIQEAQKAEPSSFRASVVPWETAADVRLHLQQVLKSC
p97 ATPase inh: inhibitors of human p97 ATPase | actives 0.42% (n = 220,000) | recombinant p97 ATPase, Kinase-Glo ATP luminescence, 3 h | AID 1481 | inhibition, % at 8 µM | P55072; in the data active = inhibition above about 15%;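 note: 0% = DMSO vehicle and 100% = wells lacking enzyme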
M18AAP inhibitor: blocks P. falciparum M18 aspartyl aminopeptidase; recombinant PfM18AAP, H-Glu-NHMec fluorogenic cleavage; inhibition, % at 7.35 µM; actives 1.2% (n = 290,000); AID 1822;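 active = inhibition above the campaign mean inhibition over all tested compounds plus 3 SD, cut at about 28% in these data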;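 note: 0% = plate median of test compound wells and 100% = 2 mM ZnCl2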
G6PDH CS: inhibits Leuconostoc G6PDH, flagging false hits in G6PDH-based assays | Purified L. mesenteroides G6PDH, diaphorase/resazurin coupled fluorescence, 45 min | inhibition, % at 5 µM | actives 0.12% (n = 200,000); in the data active = inhibition above about 50%
SUMO HTRF inh: blocks human SUMOylation mediated by UBC9 | P63279 | HTRF SUMOylation assay, SAE1/SAE2 + UBC9, in vitro | inhibition, % at 35 µM | actives 0.36% (n = 290,000); in the data active = inhibition above about 50%, passing the limit was not always enough
Target sequence (P63279 whole entry, looked up): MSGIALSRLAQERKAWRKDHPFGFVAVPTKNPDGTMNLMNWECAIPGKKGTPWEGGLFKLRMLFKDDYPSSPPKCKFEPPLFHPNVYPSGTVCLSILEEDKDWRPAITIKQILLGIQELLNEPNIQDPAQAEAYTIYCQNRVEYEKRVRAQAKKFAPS
p97 confirm: human p97 ATPase inhibition, confirmation; shares compounds with p97 ATPase inh; recombinant p97 ATPase, Kinase-Glo ATP luminescence; inhibition, % at 8 µM; actives 44% (n = 760); AID 1517;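 active = percent inhibition of p97 ATPase above a set limit, the primary screen's mean plus 3 SD, cut at about 15% in these data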;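 note: 0% = DMSO wells and 100% = wells lacking p97 protein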
* marks the source's active call; other numbers are inactive results; ? = inconclusive; . = no result given; ! = a repeat was not active. Rows were chosen to be rich in hits. Some 2.5% of all compounds tested hit in one or more screens of this group.

SMILES	HDAC3 inhib	PHOSPHO1 inh	p97 ATPase inh	M18AAP inhibitor	G6PDH CS	SUMO HTRF inh	others
CCCCCCCCn1sccc1=O	0	.	.	.	.	.
c1ccc2c(c1)Sc1ccccc1N2CC1CN2CCC1CC2 (stereo not given)	2	37	18*	3	.	8	p97 confirm=15*
C/C(=C\c1ccc(N(C)C)cc1)[N+](=O)[O-]	0	1	-1	12	-1	9
CCOC(=O)c1c(N)n(CCCOC(=O)c2ccco2)c2nc3ccccc3nc12	-83	-8	3	-4	-3	36
COc1ccc(Cn2c(N)c(C(=O)NCc3ccco3)c3nc4ccccc4nc32)cc1OC	2	18	32*	19	7	100*	p97 confirm=7
O=C1NC(=O)N(Cc2ccccc2)C(=O)/C1=C\C=C\c1ccco1	5	-15	2	30*	6	12
CC(=O)N1N=C2C3CCN(CC3)C2C1c1cccc2ccccc12 (stereo not given)	-2	-14	16*	6	16	-2	p97 confirm=11
CN1CCN(c2ccc(S(C)(=O)=O)cc2[N+](=O)[O-])CC1	-3	-4	7	4	7	62
COC(=O)C1=C(c2ccc(F)cc2OCc2ccccc2)C[C@@H]2CC[C@H]1N2C(=O)NCCCc1ccccc1	18	.	.	.	.	.
C[C@]12CCC3C(CC[C@H]4C[C@@H](O)CC[C@]34C)C1CCC2=O (stereo not given in full)	2	.	.	.	.	.
CCN(CC)c1ccc(N=Cc2c(O)n(-c3cc(OC)ccc3OC)c(=O)[nH]c2=O)cc1	-2	-8	3	34*	12	-6
CCCCNC(=O)c1c(N)n(CCCOC)c2nc3ccccc3nc12	-7	-1	22*	9	41	99*	p97 confirm=-2
CC(C)(C)c1ccc(C(=O)C2CCCN(C3CCC3)C2)cc1 (stereo not given)	8	60*	-4	0	3	-3
CCOC(=O)c1c(NS(=O)(=O)c2ccccc2)n(CCCOC)c2nc3ccccc3nc12	-21	-32	45*	18	43	100*	p97 confirm=17*
Cc1ccc(N2C(=O)NC(=O)/C(=C/c3ccc(OC(=O)c4cccs4)cc3)C2=O)cc1	56*	23	5	8	-2	-5
CC1(O)CCN2C(=O)CCc3cccc1c32 (stereo not given)	7	.	.	.	.	.
COCCNC(=O)c1c(NC(=O)c2ccc(Br)o2)n(Cc2ccccc2)c2nc3ccccc3nc12	-9	-15	8	12	5	99*
Cc1cc(C=C2C(=O)N(C)C(=S)N(C)C2=O)c(C)n1C1CCCCC1	-11	65*	-7	-8	2	23
CCOC(=O)c1c(/N=C/c2c(O)n(-c3ccc(F)cc3)c(=S)[nH]c2=O)sc2c1CCCC2	?	3	6	9	2	12
Cc1cc(/C=C2\C(=O)NC(=O)N(Cc3ccco3)C2=O)c(C)n1-c1ccc(O)cc1	9	44	6	22	24	62*
CN(C)C(=O)Oc1cccc(NC(=O)N2CCOCC2)c1	10	4	2	-6	13	14
CC(N)Cc1cn(Cc2ccccc2)c2ccccc12 (stereo not given)	6	30	.	6	.	-1
Cc1nn(CCC#N)c2c1P(=S)(N1CCCC1)OC(c1ccc(F)cc1)=N2 (stereo not given)	11	103*	-3	8	16	1
CN(C)c1ccc2c(c1)N=C(c1ccco1)OP2(=S)N1CCOCC1 (stereo not given)	2	90*	1	14	2	28
CCN1C[C@]2(C)CC[C@H](O)[C@]34C1[C@H](C[C@H]23)[C@@]1(O)C[C@H](OC)[C@H]2C[C@@H]4[C@@H]1C2O (stereo not given in full)	-3	.	.	.	.	.
SMILES	HDAC3 inhib	PHOSPHO1 inh	p97 ATPase inh	M18AAP inhibitor	G6PDH CS	SUMO HTRF inh	others
Oc1ccc(C[C@H]2NCCc3cc(O)c(O)cc32)cc1O	-1	19	.	82*	.	28
O=C1NC(=S)N(c2ccc(F)cc2)C(=O)/C1=C\c1ccoc1	.	14	9	9	3	29
Nc1ccccc1-[n+]1c(-c2ccccc2)cc(-c2ccccc2)cc1-c1ccccc1	-7	41	16*	-23	.	9	p97 confirm=10
CN1C(=O)C(=Cc2ccc(N3CCOCC3)o2)C(=O)N(C)C1=S	11	-6	19*	5	4	1	p97 confirm=-2
CN(C)c1ccc(/C=C/[N+](=O)[O-])cc1	4	7	2	31*	18	2
O=C1Nc2cc(C(=O)N3CCC4(CC3)OCCO4)ccc2NC1CSCc1cccc(F)c1 (stereo not given)	-1	-16	.	-6	.	.
COC(=O)C1=C(c2cccc(C#N)c2)C[C@@H]2CC[C@H]1N2C(=O)N1CCC(C)CC1	1	.	.	.	.	.
COCCOC(=O)c1c(N)n(Cc2ccco2)c2nc3ccccc3nc12	-70	-5	5	17	4	27
CCCCc1nc2ccccc2c(=O)n1-c1ccc(O)cc1	-2	-10	1	1	3	8
COCCCn1c(N)c(C(=O)OCCOC)c2nc3ccccc3nc21	-135	-12	24*	9	11	80	p97 confirm=4
O=C1C(=O)c2cccc3cccc1c23	4	4	11	4	24	21
CCn1nc(-c2ccccc2)nc2c(=O)n(C)c(=O)nc1-2	6	9	37*	7	59*	104*	p97 confirm=34*
O=c1[nH]c(=S)n(Cc2ccco2)c(O)c1C=NCc1cccs1	-2	95*	4	8	2	20
COC(=O)C1=C(c2cccc(OCc3ccccc3)c2)C[C@@H]2CC[C@H]1N2C(=O)NCc1ccccc1OC	-6	.	.	.	.	.
O=C1C(=O)c2ccccc2-c2ccccc21	4	100*	32*	21	53*	100*	p97 confirm=38*
COc1ccc(N2C(=O)NC(=O)/C(=C/c3cccc(OC(=O)c4cccs4)c3)C2=O)cc1Cl	8	-7	8	4	4	13
COCCCNC(=O)c1c(NC(=O)c2ccco2)n(Cc2ccccc2)c2nc3ccccc3nc12	-37	23	24*	12	9	98*	p97 confirm=4
N#CC(Br)Br	3	.	.	.	.	.
CCCCCCC(C)(C)c1ccc([C@@H]2C[C@H](O)CC[C@H]2CCCO)c(O)c1	0	.	.	.	.	.
COCCn1c(O)c(/C=N/NC(=O)CSC(=S)N2CCCC2)c(=O)[nH]c1=S	5	.	.	.	.	.
COc1ccc(-n2c(/C=C/c3cccc(F)c3)nc3ccccc3c2=O)c(OC)c1	5	.	.	-4	.	-10

High-throughput results from PubChem.
